Test results reported in PubChem BioAssay (NCI).
This is part of a sample that, as a whole, favours compounds with a hit. Of some 83,000 tested, about 20% had one in any assay.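 Testing used 96-well plates and a 48-hour single-concentration exposure. Example: -40 means 40% of the starting cells died.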 A number with no mark means an inactive call. The source made the active and inactive calls. Rule for the calls: active = growth percent below 10; inactive = the rest.

How the values were obtained:
Assay in all cases: NCI-60 one-dose screen, 48 h (100 = growth as untreated, 0 = no growth, -100 = all killed)
SR leukemia = conditions: 10 µM unless noted
RPMI-8226 leukemia = conditions: 10 µM unless noted
OVCAR-8 ovarian = conditions: 10 µM unless noted
OVCAR-5 ovarian = conditions: 10 µM unless noted
SK-OV-3 ovarian = conditions: 10 µM unless noted
IGROV1 ovarian = conditions: 10 µM unless noted
OVCAR-3 ovarian = conditions: 10 µM unless noted
HS 578T breast = conditions: 10 µM
NCI/ADR-RES ovarian = conditions: 10 µM unless noted
T-47D breast = conditions: 10 µM unless noted
BT-549 breast = conditions: 10 µM unless noted
MDA-MB-435 melanoma = conditions: 10 µM unless noted
SW-620 colon = conditions: 10 µM unless noted
MCF7 breast = conditions: 10 µM unless noted
HCT-116 colon = conditions: 10 µM unless noted
HCC-2998 colon = conditions: 10 µM unless noted
KM12 colon = conditions: 10 µM unless noted
OVCAR-4 ovarian = conditions: 10 µM unless noted

Row | Structure (SMILES) | growth (SR leukemia) | growth (RPMI-8226 leukemia) | growth (OVCAR-8 ovarian) | growth (OVCAR-5 ovarian) | growth (SK-OV-3 ovarian) | growth (IGROV1 ovarian) | growth (OVCAR-3 ovarian) | growth (HS 578T breast) | growth (NCI/ADR-RES ovarian) | growth (T-47D breast) | growth (BT-549 breast) | growth (MDA-MB-435 melanoma) | growth (SW-620 colon) | growth (MCF7 breast) | growth (HCT-116 colon) | growth (HCC-2998 colon) | growth (KM12 colon) | growth (OVCAR-4 ovarian)
1 | CN(C)CCOc1nc2c3ccncc3cc(-c3cccc(Cl)c3)c2c2cnccc12 | -27.7% (active) | 9% (active) | 18.2% | 58.8% | 46.8% | 28.9% | 45.6% | 54.3% | 15.4% | 38.7% | 52.6% | 30% | 27.4% | 12.5% | 11.4% | 45% | 31.8% | 
2 | CCOC(C)(c1ccc(Cl)cc1)C1CCNCC1 (stereo not drawn) | 88.1% | 114% | 100% | 102% | 96.1% | 115% | 110% | 92.7% | 92.5% | 91.7% | 99.5% | 109% | 79% | 94.8% | 97.8% |  | 98.2% | 
3 | Cc1ccc(/C=C/C(=N/N=C(N)N)c2ccccc2)cc1 | -9.62% (active) | 11.1% | 24.6% | 54.4% | 9.84% (active) | 43.1% | -28.6% (active) | -5.3% (active) | 35.2% | 40.9% | 47.7% | -16.9% (active) | 25.9% | 11.6% | 20.1% | 20.9% | 14.8% | 
4 | CCCCNCC(O)c1cc2c(Cl)cc(Cl)cc2c2cc(C(F)(F)F)ccc12 (stereo not drawn) | -68% (active) | -38.8% (active) | -56% (active) | -81.2% (active) | -22.8% (active) | -65.2% (active) | -91.1% (active) | -51.6% (active) | -64% (active) | -74.6% (active) | 11.9% | -52.7% (active) | -68.2% (active) | -83.5% (active) | -91.7% (active) |  | -89.4% (active) | 
5 | COC(=O)C(C)NC1=C(Cl)C(=O)C(NC(C)C(=O)OC)=C(Cl)C1=O (stereo not drawn) | 92.9% | 96.1% | 94.2% | 111% | 105% | 120% | 61.2% | 113% | 101% | 96.6% | 99.4% | 75.7% | 104% | 82.2% | 97.9% | 106% | 96.8% | 
6 | COc1ccc2[nH]c(O)c(/C=c3/ccc4c(c3)N=C(c3ccc(C(F)(F)F)cc3)N=4)c2c1 | 62.6% | 77.1% | 87.1% | 113% | 112% | 55.2% | 77.5% | 72.8% | 84.7% | 57.4% | 81.2% | 76.5% | 86.4% | 45.1% | 56% | 97.7% | 75.1% | 
7 | COC(=O)CNS(=O)(=O)c1ccc2c(c1)Cc1cc(S(=O)(=O)NCC(=O)OC)ccc1-2 | 102% | 103% | 97.3% | 103% | 97.7% | 96.5% | 102% | 95.7% | 105% | 99.5% | 100% | 103% | 102% |  | 109% | 111% | 109% | 
8 | O=C(O)C1[S][Sb]([CH](C(=O)O)[CH](C(=O)O)[Sb]2[S]C(C(=O)O)C(C(=O)O)[S]2)[S]C1C(=O)O (stereo not drawn) | 50.2% | 91.9% | 96.2% | 118% | 103% | 87.8% | 95.7% | 101% | 104% | 86.8% | 63.8% | 116% | 103% | 67.9% | 100% | 108% | 100% | 
9 | COc1ccc(/C(=C\c2cc(OC)c(OC)c(OC)c2)C(=O)N2CCCNCC2)cc1 | 103% | 107% | 103% | 111% | 103% | 113% | 116% | 107% | 112% | 93.1% | 114% | 111% | 108% | 97.3% | 104% | 99.8% | 110% | 
10 | COc1cc(NC(C)CCCN)c2ncccc2c1Sc1ccc(Cl)cc1 (stereo not drawn) | -35.2% (active) | -8.1% (active) | 33.3% | 77.8% | 94.7% | 38.9% | 58.6% | 58.9% | 91.6% | 58.7% | 90.9% | 55.7% | -69.1% (active) | 26% | 23.9% | 12.3% | 34.4% | 
11 | CSC(=S)N/N=C(\C)c1ccccn1 | -3.68% (active) | 12% | 14.6% | 27.1% | 30.2% | 19.4% | 5.95% (active) | 38.1% | 12.8% | 21.8% | 28.8% | 35.8% | 29.5% |  | 9.68% (active) | 28% | 19.9% | 
12 | C/C(=C\C(=N\N=C(N)N)c1ccc(Cl)cc1)c1ccc(Cl)cc1 | -67.9% (active) | -40.2% (active) | -80.9% (active) | -75.5% (active) | -22.4% (active) | -60.6% (active) | -87.7% (active) | -50.9% (active) | -69.6% (active) | -79.6% (active) | -84.1% (active) | -62.9% (active) | -72.7% (active) |  | -85.9% (active) | -87.3% (active) | -88.2% (active) | 
13 | CCOC(=O)c1c(NC(=O)c2ccccc2)sc2c(O)c(CN(CC)CC)ccc12 | 9.72% (active) | 18.2% | 2.1% (active) | 48.6% | -14.8% (active) | 22.4% | -61.6% (active) | 26.9% |  | 44.9% | 0.881% (active) | -55.4% (active) | 19.6% | 8.33% (active) | 7.59% (active) | 11.6% | 2.35% (active) | 
14 | CCN(CC)c1ccc(C(=N)c2ccc(N(C)C)cc2)cc1 |  | 6.17% (active) | 11.9% | 16.8% | 14.4% | 4.79% (active) | -12.6% (active) | -31% (active) | -31.1% (active) | -13.6% (active) | 28.9% | 2% (active) | -18.6% (active) | 2.36% (active) | 1.67% (active) | 15.4% | -8.02% (active) | 21.4%
15 | N#Cc1nc(-c2ccc(Cl)cc2)cc(-c2ccc(Nc3nc(N4CCCCC4)nc(N4CCCCC4)n3)cc2)c1N |  | 111% | 96.5% | 113% | 90.9% | 91.4% | 105% | 94.1% | 102% | 100% | 99.2% | 106% | 99.3% | 99.6% | 102% | 112% | 107% | 110%
16 | COc1cc(C)c2c(=O)c3c(oc2c1)C(=O)c1c(O)c(OC)cc(O)c1C3=O | 15.7% | -8.23% (active) |  | -4.74% (active) | 9.16% (active) |  | 5% (active) | 35% | 5.56% (active) | 0.298% (active) | 11.7% | 16.3% | 16.9% | 7.86% (active) | 7.58% (active) | 1.73% (active) | 14.6% | 1.77% (active)
17 | C/C(=N\NC(=S)N1CCCCC1)c1ccccn1 |  | -19.4% (active) | 16% | 29.3% | 27.6% | 11.2% | -12.9% (active) | 16.8% | 15.2% | 17.9% | 29.4% | 14.6% | 21.9% | 12.8% | 13.3% | 34.8% | 13% | -30.6% (active)
18 | O=C(CS)OCC(COC(=O)CS)(COC(=O)CS)COC(=O)CS | 38.6% | 90.6% | 82.2% | 104% | 103% | 94.4% | 109% |  | 74.3% | 89.1% | 108% | 78.8% | 107% | 75.9% | 79.6% | 92.2% | 67.5% | 
19 | C=C(C)C1CCC2(C(=O)O)CCC3(C)C(CCC4C5(C)CCC(O)C(C)(C)C5CCC43C)C12 (stereo not drawn) | 9.38% (active) | 7.96% (active) |  | -87.3% (active) | 28% | 7.47% (active) | -56.1% (active) |  | -54% (active) | -1.03% (active) | -57.5% (active) | 48.6% | 19.6% | 1.31% (active) | -88.5% (active) |  | -26.6% (active) | -40.7% (active)
